# Source: PubChem BioAssay AID624256 (NMMLSC, 2012)
# About 3,700 (1%) of roughly 360,000 compounds were called active. About 2% were inconclusive and are not listed.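 The calls were made as follows: active = normalized GFP-positive differentiation at or above the plate's own cutoff, the solvent-only control mean plus 3 SD; inconclusive = no clear call, values can overlap the other calls; inactive = the rest.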 Shown is part of a subset that was picked to be rich in actives.
# Experiment: induction of myeloid progenitor differentiation, primary screen, cell-based, flow cytometry, MLPCN library (AID 624256);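 as to GFP+ MAC1+ double positive: cells exposed to compound for four days before flow analysis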;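 as to normalized GFP-positive differentiation: cells exposed to compound for four days before flow analysis; 0% = DMSO wells and 100% = fulvestrant positive control at 5 µM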
# Details: ER-HoxA9 myeloid progenitors, lysozyme-GFP differentiation, at 10 µM; GFP+ MAC1+ double positive: measured here: differentiation confirmed by MAC1 staining, stronger effect = higher value; normalized GFP-positive differentiation: stronger effect = higher value
Compound,GFP+ MAC1+ double positive [%],normalized GFP-positive differentiation,outcome
Cc1ccccc1NC(=O)COC(=O)c1cc(C)n(C2CC2)c1C,1.3,–,inactive
CNC(=O)O/N=C(\N)Cc1csc2ccc(Cl)cc12,0.2,–,inactive
CCOC(=O)[C@]12Cc3cc(OC)ccc3[C@H]1N(C(C)C)C(=O)c1ccccc12,1.5,–,inactive
c1ccc2sc(C3CCCNC3)nc2c1 (stereo not given),1.2,–,inactive
CC(=NCC1CCCO1)c1c(O)n(-c2ccccc2)c(=O)[nH]c1=O (stereo not given),0.9,–,inactive
OCC#CC[N+]1(CC#Cc2ccccc2)CCCC1,1.2,7.55% (active),–
O=C1NC(=O)N(CCc2ccc(F)cc2)C(=O)/C1=C/C=C/c1ccccc1,0.9,70.4% (active),–
c1ccc(CC2CCCCN2)cc1 (stereo not given),0.1,–,inactive
CC(C)Nc1nc(Cl)nc(NC(C)C)n1,0.1,–,inactive
CC1CC=CCC12C(=O)NC(=S)NC2=O (stereo not given),11.7,312% (active),–
COC(=O)C1=C(c2cc3ccccc3s2)C[C@@H]2CC[C@H]1N2C(=O)NCCO,4.1,–,inactive
CN1CCC[C@@H]1CCO[C@](C)(c1ccccc1)c1ccc(Cl)cc1,3.2,–,inactive
CC1C2Cn3c(nc4ccccc43)C1N(C)O2 (stereo not given),1.5,–,inactive
C[C@H]1CN([C@@H](C)CO)C(=O)CCCn2nncc2CO[C@H]1CN(C)C(=O)Oc1ccccc1,0.8,–,inactive
COc1ccc(N=Cc2c(O)n(C)c(=O)[nH]c2=O)cc1,0.4,–,inactive
